Laboratory results from PubChem BioAssay (Tox21).
Records with an inconclusive call do not appear. Entries that show only a call come without a potency. Unmarked numbers belong to inactive results. Active and inactive are the calls of the source. Calls follow the shape of the dose curve; as a rule, active = well fitted cell-killing curve with a large enough effect in the repeat runs; inconclusive = weak or mixed curves, or effect the other way; inactive = flat fitted curve, though single readings scatter.

assay: qHTS assay to identify small molecule antagonists of the estrogen receptor alpha (ER-alpha) signaling pathway using the BG1 cell line in the presence of 0.1 nM 17-beta-estradiol - cell viability counter screen (AID 1259241); settings: VM7Luc4E2 (BG1) viability, CellTiter-Fluor protease, 22 h, 0.1 nM estradiol agonist added; series mostly up to 92.4 µM; also: nearly all actives have a fitted effect of over 40% in size
Text: National Center for Advancing Translational Sciences [NCATS]
NIH Chemical Genomics Center [NCGC]
U.S. Environmental Protection Agency [EPA]
National Institutes of Environmental Health Sciences [NIEHS]
National Toxicology Program [NTP]
U.S. Food and Drug Administration [FDA]
Estrogen receptor (ER), a member of the nuclear hormone receptor plays an important role in development, metabolic homeostasis and reproduction. Two subtypes of ER, ER-alpha and ER-beta, have similar expression patterns with some uniqueness in both types. Endocrine disrupting chemicals (EDCs) and their interactions with steroid hormone receptors like ER causes disruption of normal endocrine function. Therefore, it is important to understand the effect of environmental chemicals in ER signaling pathway. For identifying ER antagonists, VM7Luc4E2 cell line was used to screen against Tox21 compound libraries.
VM7Luc4E2 cell line (provided by Denison MS, University of California) endogenously express full-length ER-alpha and is stably transfected with a plasmid containing four estrogen responsive elements (ERE) upstream of a luciferase reporter gene. The current screening for identification of ER-alpha inhibitors against Tox21 compound libraries used lower concentration (0.1 nM) of 17beta-Estradiol as a stimulator. The cytotoxicity of the Tox21 compound libraries against VM7Luc4E2 cell line was tested by measuring live-cell protease activity using CellTiter-Fluor assay in the same wells.
Tox21 Assay Protocol Summary:
VM7Luc4E2 cells were cultured in phenol red free assay medium containing 10% charcoal stripped FBS for 5 days prior to the assay. The cells were dispensed at 4,000 cells/well in 4 uL of assay medium into white wall/solid-bottom 1536-well plates (Corning Life Sciences, Corning, NY) using a Multidrop Combi (ThermoFisher Scientific, Waltham, MA) dispenser. After the assay plates were incubated at 37C and 5% CO2 for 24 hr, 23 nL of compounds dissolved in DMSO, positive controls or DMSO only was transferred to the assay plates by a Pintool station (Kalypsys, San Diego, CA). The transfer of compounds was followed by the addition of 1 uL of 0.1 nM (final concentration) agonist (17beta-Estradiol)/assay medium using a Flying Reagent Dispenser (FRD, Aurora Discovery, San Diego, CA). The plates were incubated at 37C and 5% CO2 for 22 hr. For cytotoxicity assay, 1 uL of CellTiter-Fluor reagent (Promega Corporation, Madison, WI) was added to each well using the FRD and after 30 min incubation at 37C and 5% CO2, The fluorescence intensity was measured using ViewLux plate reader (PerkinElmer, Shelton, CT).
Potency is read from the fitted curve at half-maximal effect.

**Q.** Which Potency does the source give for `CCC(C)C(=O)OC` (stereo not given) here?
**A.** The Potency was “inactive”.

**Q.** With `Cc1occc1SSc1ccoc1C` as the compound, how does the Potency read?
**A.** Its Potency is “inactive”.

**Q.** Which Potency does the source give for `C/C=C/CO` here?
**A.** The Potency was “inactive”.

**Q.** For `C=CC/C=C/C/C=C/C/C=C/C`, which Potency is on record?
**A.** Its Potency is “inactive”.

**Q.** Which Potency does the source give for `C=CC(=O)OCCC#N` here?
**A.** The Potency was “inactive”.

**Q.** Which Potency does the source give for `OCCCS` here?
**A.** Its Potency is “inactive”.

**Q.** For `CN(Cc1cc(Br)cc(Br)c1N)C1CCCCC1`, which Potency is on record?
**A.** The Potency was “inactive”.

**Q.** For `CC(=O)c1ccccc1N`, which Potency is on record?
**A.** The Potency was “inactive”.

**Q.** For `c1ccc2c(c1)CCC2`, which Potency is on record?
**A.** The Potency was “inactive”.

**Q.** For `CCCCCCCOC(=O)c1ccc(O)cc1`, which Potency is on record?
**A.** The Potency was “inactive”.

**Q.** With `CCCCCCCC(OC)OC` as the compound, how does the Potency read?
**A.** The Potency was “inactive”.

**Q.** Which Potency does the source give for `CCCC(=O)OCC(COC(=O)CCC)OC(=O)CCC` here?
**A.** Its Potency is “inactive”.

**Q.** With `COC(=O)CC#N` as the compound, how does the Potency read?
**A.** Its Potency is “inactive”.

**Q.** For `Cc1ccc(CCn2c3c(c4cc(Cl)ccc42)CN(C)CC3)cn1`, which Potency is on record?
**A.** Its Potency is “inactive”.

**Q.** With `NC(=O)C(=O)N/N=C/c1ccc([N+](=O)[O-])o1` as the compound, how does the Potency read?
**A.** Its Potency is “inactive”.

**Q.** Which Potency does the source give for `COC(=O)C1=C(C)NC(C)=C(C(=O)OCCCN2CCC(c3ccccc3)(c3ccccc3)CC2)C1c1cccc([N+](=O)[O-])c1` (stereo not given) here?
**A.** The Potency was “inactive”.

**Q.** Which Potency does the source give for `CCN=C1C=CC(=C(c2ccc(N(CC)CC)cc2)c2ccc(N(CC)CC)cc2)c2ccccc21` here?
**A.** Its Potency is 24.2 µM (active).

**Q.** For `CC(C)c1ccc(O)c(C(C)C)c1`, which Potency is on record?
**A.** The Potency was “inactive”.

**Q.** With `CC(C)(c1cc(Br)c(OCCO)c(Br)c1)c1cc(Br)c(OCCO)c(Br)c1` as the compound, how does the Potency read?
**A.** Its Potency is “inactive”.

**Q.** With `Oc1ccc(-c2ccccc2)c(Cl)c1` as the compound, how does the Potency read?
**A.** Its Potency is “inactive”.

**Q.** For `O=C(O)c1cccc(Cl)n1`, which Potency is on record?
**A.** Its Potency is “inactive”.

**Q.** With `COc1nccnc1CC(C)C` as the compound, how does the Potency read?
**A.** The Potency was “inactive”.

**Q.** With `CC(C)N=C(N)/N=C(\N)Nc1ccc(Cl)cc1` as the compound, how does the Potency read?
**A.** Its Potency is “inactive”.

**Q.** Which Potency does the source give for `C/C=C/c1ccc(OC)c(OC)c1` here?
**A.** Its Potency is “inactive”.

**Q.** With `CC(=O)C=O` as the compound, how does the Potency read?
**A.** The Potency was “inactive”.

**Q.** For `CC(O)C#CC(C)O` (stereo not given), which Potency is on record?
**A.** The Potency was “inactive”.

**Q.** Which activity change, negative = cytotoxicity does the source give for `N[C@@H](CSSC[C@H](N)C(=O)O)C(=O)O` here?
**A.** The activity change, negative = cytotoxicity was 0.433% [at 0.349 µM].

**Q.** With `OCCN1CN(CCO)CN(CCO)C1` as the compound, how does the Potency read?
**A.** The Potency was “inactive”.

**Q.** For `O=C1OC(=O)c2ccc3c4c(ccc1c24)C(=O)OC3=O`, which Potency is on record?
**A.** The Potency was “inactive”.

**Q.** For `CCO[Si](C)(C)OCC`, which Potency is on record?
**A.** The Potency was “inactive”.

**Q.** With `C[Si](C)O[Si](C)C` as the compound, how does the Potency read?
**A.** Its Potency is “inactive”.

**Q.** For `CCC(C)(C)c1cc(O)c(C(C)(C)CC)cc1O`, which Potency is on record?
**A.** Its Potency is “inactive”.

**Q.** With `CCCCCCCCCCCCCCNCCO` as the compound, how does the Potency read?
**A.** Its Potency is “inactive”.

**Q.** With `CCCCN(C)C` as the compound, how does the Potency read?
**A.** Its Potency is “inactive”.

**Q.** With `O=C(Oc1ccccc1)c1cccc(C(=O)Oc2ccccc2)c1` as the compound, how does the Potency read?
**A.** The Potency was “inactive”.

**Q.** Which Potency does the source give for `Cc1cccc(C)n1` here?
**A.** The Potency was “inactive”.

**Q.** Which Potency does the source give for `Nc1ncnc2c1ncn2[C@@H]1O[C@H](COP(=O)(O)O)[C@@H](O)[C@H]1O` here?
**A.** Its Potency is “inactive”.

**Q.** Which Potency does the source give for `Cc1c(C)n(Cc2ccccc2)c2ccc(C(=O)OCCN(C)C)cc12` here?
**A.** The Potency was “inactive”.

**Q.** With `CCCCCCC(C)Nc1ccc(Nc2ccccc2)cc1` (stereo not given) as the compound, how does the Potency read?
**A.** The Potency was “inactive”.

**Q.** Which Potency does the source give for `CNC(=S)NN` here?
**A.** Its Potency is “inactive”.
